# Tests used:
# Assay in all cases: DAPPL (digital affinity profiling via proximity ligation, sequencing); 10 mM Tris-HCl pH 7.5, 50 mM NaCl, 1 mM DTT, 4% glycerol, room temperature, 30 min; GST-TFs on glutathione beads, 16-mer random dsDNA library, 0.1% formaldehyde crosslink after washing; high values mean tight binding
# FEV = molecular target: T1, FEV (Homo sapiens, UniProt Q99581 1-238); conditions: protein: recombinant; tags: N-terminal GST; dsDNA, one strand shown
# T1 sequence: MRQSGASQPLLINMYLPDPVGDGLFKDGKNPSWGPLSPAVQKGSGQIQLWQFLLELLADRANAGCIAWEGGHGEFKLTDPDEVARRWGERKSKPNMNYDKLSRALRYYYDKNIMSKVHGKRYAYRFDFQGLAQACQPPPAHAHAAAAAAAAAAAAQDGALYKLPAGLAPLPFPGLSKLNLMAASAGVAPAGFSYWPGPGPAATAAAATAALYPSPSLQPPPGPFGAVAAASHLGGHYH
# Procedure, shortened: (§1)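 Pools of DNA-barcoded human transcription factors, expressed in yeast as GST fusions on glutathione beads and combined with a tag-only sample, were incubated with 200 nmole of a 16-mer random double-stranded DNA library. Incubation took 30 min at room temperature in Tris/NaCl/DTT/glycerol buffer and was followed by washing, 0.1% formaldehyde crosslinking, proximity ligation (BsaI/T4 ligase, 1 h, 37 °C), PCR amplification and sequencing on an Illumina NextSeq500. Binding signal is the ratio of a hexamer's read frequency for a factor to its frequency for the tag-only sample.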
# ETV5 = ETV5 (Homo sapiens, UniProt P41161 1-510); conditions: protein: recombinant; tags: N-terminal GST; dsDNA, one strand shown
# Procedure, shortened: as §1
# HSF1 = HSF1 (Homo sapiens, UniProt Q00613 1-529); conditions: protein: recombinant; tags: N-terminal GST; chain copies: 3; dsDNA, one strand shown
# Procedure, shortened: as §1
# SPIC = molecular target: T2, SPIC (Homo sapiens, UniProt Q8N5J4 1-248); conditions: protein: recombinant; tags: N-terminal GST; dsDNA, one strand shown
# T2 sequence: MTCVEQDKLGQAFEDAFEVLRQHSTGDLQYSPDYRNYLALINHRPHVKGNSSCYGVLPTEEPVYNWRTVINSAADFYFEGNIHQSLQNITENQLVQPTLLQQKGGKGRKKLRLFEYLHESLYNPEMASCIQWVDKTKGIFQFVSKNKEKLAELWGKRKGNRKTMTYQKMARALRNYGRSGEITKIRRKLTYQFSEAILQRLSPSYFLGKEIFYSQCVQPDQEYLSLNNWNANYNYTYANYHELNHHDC
# Procedure, shortened: as §1
# ELF4 = ELF4 (Homo sapiens, UniProt Q99607 1-663); conditions: protein: recombinant; tags: N-terminal GST; dsDNA, one strand shown
# Procedure, shortened: as §1
# ELK4 = molecular target: T3, ELK4 (Homo sapiens, UniProt P28324-2 1-405); conditions: protein: recombinant; tags: N-terminal GST; dsDNA, one strand shown
# T3 sequence: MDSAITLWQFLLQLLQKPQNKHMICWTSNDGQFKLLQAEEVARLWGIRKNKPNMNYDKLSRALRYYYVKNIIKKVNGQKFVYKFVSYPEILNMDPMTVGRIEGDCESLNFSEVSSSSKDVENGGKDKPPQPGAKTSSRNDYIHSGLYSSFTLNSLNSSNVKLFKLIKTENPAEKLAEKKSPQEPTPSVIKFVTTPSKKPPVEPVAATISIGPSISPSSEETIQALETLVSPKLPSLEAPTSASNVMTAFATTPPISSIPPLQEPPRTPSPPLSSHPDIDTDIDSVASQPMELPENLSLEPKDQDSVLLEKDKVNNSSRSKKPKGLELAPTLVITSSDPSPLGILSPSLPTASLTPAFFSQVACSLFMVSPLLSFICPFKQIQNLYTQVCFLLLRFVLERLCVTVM
# Procedure, shortened: as §1
# ETV2 = molecular target: T4, ETV2 (Homo sapiens, UniProt O00321 1-342); conditions: protein: recombinant; tags: N-terminal GST; dsDNA, one strand shown
# T4 sequence: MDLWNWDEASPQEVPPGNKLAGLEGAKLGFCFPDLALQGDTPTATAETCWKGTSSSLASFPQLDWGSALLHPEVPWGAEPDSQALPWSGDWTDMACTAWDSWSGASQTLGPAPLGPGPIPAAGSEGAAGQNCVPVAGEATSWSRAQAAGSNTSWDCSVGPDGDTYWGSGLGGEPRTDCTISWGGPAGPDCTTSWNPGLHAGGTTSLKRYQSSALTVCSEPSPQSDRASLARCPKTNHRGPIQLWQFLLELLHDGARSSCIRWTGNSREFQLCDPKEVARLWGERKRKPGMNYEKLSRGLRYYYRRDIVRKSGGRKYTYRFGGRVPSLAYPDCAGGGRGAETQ
# Procedure, shortened: as §1
# ELF3 = molecular target: T5, ELF3 (Homo sapiens, UniProt P78545 1-371); conditions: protein: recombinant; tags: N-terminal GST; dsDNA, one strand shown
# T5 sequence: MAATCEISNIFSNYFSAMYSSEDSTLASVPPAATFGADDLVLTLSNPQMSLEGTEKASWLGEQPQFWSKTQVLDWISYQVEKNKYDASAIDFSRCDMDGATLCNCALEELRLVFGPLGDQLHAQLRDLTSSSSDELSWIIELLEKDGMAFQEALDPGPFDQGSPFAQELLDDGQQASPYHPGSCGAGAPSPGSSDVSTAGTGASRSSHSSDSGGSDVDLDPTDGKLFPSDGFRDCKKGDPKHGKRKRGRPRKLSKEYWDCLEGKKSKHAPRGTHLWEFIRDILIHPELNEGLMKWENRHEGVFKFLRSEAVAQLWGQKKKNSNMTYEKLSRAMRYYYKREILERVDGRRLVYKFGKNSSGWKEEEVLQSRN
# Procedure, shortened: as §1
# CRX = CRX (Homo sapiens, UniProt O43186 1-299); conditions: protein: recombinant; tags: N-terminal GST; dsDNA, one strand shown
# Procedure, shortened: as §1
# ETV1 = ETV1 (Homo sapiens, UniProt P50549 1-477); conditions: protein: recombinant; tags: N-terminal GST; dsDNA, one strand shown
# Procedure, shortened: as §1
# ERF = molecular target: T6, ERF (Homo sapiens, UniProt P50548 1-548); conditions: protein: recombinant; tags: N-terminal GST; dsDNA, one strand shown
# T6 sequence: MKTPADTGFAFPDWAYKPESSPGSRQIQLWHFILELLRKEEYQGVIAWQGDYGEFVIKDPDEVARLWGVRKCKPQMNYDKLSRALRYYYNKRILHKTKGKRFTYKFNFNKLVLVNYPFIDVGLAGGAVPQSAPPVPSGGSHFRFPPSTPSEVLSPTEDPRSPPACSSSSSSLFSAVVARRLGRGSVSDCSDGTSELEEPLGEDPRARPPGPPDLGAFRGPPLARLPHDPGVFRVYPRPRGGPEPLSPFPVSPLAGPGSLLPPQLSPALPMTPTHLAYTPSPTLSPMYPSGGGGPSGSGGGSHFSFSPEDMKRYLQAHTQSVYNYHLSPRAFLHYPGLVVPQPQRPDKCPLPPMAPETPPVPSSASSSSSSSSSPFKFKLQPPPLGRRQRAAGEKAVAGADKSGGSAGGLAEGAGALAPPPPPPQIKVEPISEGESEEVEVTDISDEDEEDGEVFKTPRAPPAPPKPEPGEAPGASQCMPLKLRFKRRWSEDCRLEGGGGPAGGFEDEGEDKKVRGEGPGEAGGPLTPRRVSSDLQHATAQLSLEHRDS
# Procedure, shortened: as §1
# ETV3L = molecular target: T7, ETV3L (Homo sapiens, UniProt Q6ZN32 1-361); conditions: protein: recombinant; tags: N-terminal GST; dsDNA, one strand shown
# T7 sequence: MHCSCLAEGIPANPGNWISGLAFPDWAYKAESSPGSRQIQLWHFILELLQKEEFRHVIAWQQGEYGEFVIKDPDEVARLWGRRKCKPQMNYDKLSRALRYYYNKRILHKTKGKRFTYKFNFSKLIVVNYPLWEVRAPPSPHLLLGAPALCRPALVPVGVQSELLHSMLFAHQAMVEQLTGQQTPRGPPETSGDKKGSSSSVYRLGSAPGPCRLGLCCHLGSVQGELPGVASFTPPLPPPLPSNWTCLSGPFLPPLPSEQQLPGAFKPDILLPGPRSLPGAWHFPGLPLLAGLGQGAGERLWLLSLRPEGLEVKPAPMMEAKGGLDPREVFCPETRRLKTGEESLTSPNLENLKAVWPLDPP
# Procedure, shortened: as §1
# ETS2 = molecular target: T8, ETS2 (Homo sapiens, UniProt P15036 1-469); conditions: protein: recombinant; tags: N-terminal GST; dsDNA, one strand shown
# T8 sequence: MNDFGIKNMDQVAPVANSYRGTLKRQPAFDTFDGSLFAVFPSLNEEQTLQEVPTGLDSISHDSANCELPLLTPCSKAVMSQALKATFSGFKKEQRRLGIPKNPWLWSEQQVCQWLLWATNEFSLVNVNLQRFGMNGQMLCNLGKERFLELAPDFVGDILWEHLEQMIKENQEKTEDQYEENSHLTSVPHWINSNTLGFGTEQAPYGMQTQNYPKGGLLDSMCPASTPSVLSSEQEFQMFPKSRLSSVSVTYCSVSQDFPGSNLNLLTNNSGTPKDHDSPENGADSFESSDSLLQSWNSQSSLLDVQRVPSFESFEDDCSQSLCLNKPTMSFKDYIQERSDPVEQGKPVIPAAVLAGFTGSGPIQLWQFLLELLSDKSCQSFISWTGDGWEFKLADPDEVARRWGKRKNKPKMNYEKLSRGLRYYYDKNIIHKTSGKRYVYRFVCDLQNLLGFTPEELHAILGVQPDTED
# Procedure, shortened: as §1
# ETV7 = molecular target: T9, ETV7 (Homo sapiens, UniProt Q9Y603 1-341); conditions: protein: recombinant; tags: N-terminal GST; dsDNA, one strand shown
# T9 sequence: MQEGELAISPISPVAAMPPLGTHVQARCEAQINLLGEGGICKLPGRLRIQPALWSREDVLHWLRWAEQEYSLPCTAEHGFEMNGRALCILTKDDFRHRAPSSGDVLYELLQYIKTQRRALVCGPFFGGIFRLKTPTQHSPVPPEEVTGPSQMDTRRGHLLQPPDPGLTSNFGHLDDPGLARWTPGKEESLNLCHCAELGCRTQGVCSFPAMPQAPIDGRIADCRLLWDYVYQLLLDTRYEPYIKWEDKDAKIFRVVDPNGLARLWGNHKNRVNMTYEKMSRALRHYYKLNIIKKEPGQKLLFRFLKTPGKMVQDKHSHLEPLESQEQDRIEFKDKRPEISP
# Procedure, shortened: as §1
# ELF5 = molecular target: T10, ELF5 (Homo sapiens, UniProt Q9UKW6-2 1-255); conditions: protein: recombinant; tags: N-terminal GST; dsDNA, one strand shown
# T10 sequence: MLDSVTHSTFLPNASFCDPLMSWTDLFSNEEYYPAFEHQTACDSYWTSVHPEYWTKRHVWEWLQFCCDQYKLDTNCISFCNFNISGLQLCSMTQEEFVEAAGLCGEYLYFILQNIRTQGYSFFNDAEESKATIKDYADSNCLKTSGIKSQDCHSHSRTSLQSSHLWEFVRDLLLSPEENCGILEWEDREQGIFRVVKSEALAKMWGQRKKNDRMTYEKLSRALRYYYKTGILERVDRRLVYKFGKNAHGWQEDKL
# Procedure, shortened: as §1
# ETV3 = molecular target: T11, ETV3 (Homo sapiens, UniProt P41162-2 1-143); conditions: protein: recombinant; tags: N-terminal GST; dsDNA, one strand shown
# T11 sequence: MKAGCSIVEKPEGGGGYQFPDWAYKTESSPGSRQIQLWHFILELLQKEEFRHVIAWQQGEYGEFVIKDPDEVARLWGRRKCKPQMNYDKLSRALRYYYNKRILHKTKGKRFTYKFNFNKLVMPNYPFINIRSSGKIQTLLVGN
# Procedure, shortened: as §1
# ETV6 = ETV6 (Homo sapiens, UniProt P41212 1-452); conditions: protein: recombinant; tags: N-terminal GST; dsDNA, one strand shown
# Procedure, shortened: as §1
# Chain of ETV1 (P50549 whole entry): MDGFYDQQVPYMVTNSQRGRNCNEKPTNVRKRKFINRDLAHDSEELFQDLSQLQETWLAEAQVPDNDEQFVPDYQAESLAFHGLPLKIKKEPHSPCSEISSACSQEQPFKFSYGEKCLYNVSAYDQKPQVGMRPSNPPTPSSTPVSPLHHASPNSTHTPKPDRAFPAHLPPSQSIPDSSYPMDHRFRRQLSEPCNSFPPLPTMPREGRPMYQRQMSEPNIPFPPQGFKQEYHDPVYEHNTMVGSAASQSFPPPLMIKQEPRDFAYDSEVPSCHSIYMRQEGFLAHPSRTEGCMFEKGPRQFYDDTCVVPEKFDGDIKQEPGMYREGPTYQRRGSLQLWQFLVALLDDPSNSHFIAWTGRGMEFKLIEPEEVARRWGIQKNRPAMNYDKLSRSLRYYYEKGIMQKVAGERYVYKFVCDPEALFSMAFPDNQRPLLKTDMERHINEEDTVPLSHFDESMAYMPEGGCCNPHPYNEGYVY
# Chain of ETV5 (P41161 whole entry): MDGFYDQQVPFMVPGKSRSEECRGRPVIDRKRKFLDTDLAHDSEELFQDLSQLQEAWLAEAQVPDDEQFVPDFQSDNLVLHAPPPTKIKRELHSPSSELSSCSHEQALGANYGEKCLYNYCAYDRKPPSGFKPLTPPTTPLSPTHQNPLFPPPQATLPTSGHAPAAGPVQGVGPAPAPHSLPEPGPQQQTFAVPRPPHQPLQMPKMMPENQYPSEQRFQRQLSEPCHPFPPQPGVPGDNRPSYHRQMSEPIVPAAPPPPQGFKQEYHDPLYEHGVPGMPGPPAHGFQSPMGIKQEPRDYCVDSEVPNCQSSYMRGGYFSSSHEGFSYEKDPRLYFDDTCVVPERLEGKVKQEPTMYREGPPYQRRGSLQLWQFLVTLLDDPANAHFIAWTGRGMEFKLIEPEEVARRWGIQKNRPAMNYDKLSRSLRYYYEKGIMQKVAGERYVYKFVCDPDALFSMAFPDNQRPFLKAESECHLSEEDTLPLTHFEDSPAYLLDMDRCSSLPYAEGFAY
# Chain of HSF1 (Q00613 whole entry): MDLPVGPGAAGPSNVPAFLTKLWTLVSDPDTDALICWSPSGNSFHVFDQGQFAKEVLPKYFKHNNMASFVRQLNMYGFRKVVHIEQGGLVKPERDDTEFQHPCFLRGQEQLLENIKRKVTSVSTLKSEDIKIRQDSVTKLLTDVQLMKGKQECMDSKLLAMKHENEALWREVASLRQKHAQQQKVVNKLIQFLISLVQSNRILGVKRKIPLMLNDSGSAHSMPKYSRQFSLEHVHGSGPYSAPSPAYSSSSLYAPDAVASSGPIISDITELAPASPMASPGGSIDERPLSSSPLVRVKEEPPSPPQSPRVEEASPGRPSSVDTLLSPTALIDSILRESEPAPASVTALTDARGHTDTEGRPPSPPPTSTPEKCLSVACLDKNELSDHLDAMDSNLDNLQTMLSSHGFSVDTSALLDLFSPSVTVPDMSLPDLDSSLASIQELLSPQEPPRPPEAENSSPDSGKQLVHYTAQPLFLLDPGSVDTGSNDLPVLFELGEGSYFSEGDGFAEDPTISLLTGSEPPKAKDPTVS
# Chain of ETV6 (P41212 whole entry): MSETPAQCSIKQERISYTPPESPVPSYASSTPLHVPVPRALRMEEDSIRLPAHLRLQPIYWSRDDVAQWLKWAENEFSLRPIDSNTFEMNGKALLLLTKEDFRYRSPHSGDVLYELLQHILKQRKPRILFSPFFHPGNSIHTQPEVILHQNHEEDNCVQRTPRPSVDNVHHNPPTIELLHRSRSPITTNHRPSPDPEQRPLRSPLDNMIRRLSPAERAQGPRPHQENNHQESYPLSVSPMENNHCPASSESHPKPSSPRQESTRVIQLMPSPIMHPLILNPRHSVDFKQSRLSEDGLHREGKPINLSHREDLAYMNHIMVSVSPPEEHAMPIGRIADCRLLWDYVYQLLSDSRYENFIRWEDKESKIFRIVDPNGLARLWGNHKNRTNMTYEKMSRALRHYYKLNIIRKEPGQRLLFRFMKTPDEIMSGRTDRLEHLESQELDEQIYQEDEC
# Chain of ELF4 (Q99607 whole entry): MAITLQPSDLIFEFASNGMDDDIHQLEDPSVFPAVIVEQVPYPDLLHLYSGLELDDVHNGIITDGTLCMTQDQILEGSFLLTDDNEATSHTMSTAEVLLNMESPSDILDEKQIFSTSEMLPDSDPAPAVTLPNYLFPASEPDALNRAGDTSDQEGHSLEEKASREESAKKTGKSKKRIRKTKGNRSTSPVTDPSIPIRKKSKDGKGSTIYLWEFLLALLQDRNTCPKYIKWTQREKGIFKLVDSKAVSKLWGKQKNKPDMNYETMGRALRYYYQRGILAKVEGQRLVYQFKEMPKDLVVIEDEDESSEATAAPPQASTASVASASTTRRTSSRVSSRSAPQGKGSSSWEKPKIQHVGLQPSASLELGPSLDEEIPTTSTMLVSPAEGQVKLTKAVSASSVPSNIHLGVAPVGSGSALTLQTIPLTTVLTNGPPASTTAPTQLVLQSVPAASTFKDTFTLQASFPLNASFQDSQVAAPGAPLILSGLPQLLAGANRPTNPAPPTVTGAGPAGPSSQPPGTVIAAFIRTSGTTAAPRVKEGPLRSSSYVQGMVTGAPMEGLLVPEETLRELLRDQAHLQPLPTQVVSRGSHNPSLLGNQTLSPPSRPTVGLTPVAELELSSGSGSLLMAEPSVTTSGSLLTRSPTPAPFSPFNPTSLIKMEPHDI
# Chain of CRX (O43186 whole entry): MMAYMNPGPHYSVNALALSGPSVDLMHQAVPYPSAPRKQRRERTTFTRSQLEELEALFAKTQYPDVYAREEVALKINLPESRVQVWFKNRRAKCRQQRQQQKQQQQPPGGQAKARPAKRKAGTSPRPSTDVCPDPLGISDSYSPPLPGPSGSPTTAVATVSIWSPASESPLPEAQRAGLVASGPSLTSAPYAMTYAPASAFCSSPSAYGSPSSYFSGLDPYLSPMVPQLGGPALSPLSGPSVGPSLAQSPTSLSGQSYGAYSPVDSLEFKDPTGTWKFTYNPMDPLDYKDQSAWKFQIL
sequence,measurement,setting,value
AGGCTC,binding signal,FEV,"1.06 fold enrichment (6-mer frequency, TF over GST control)"
same,binding signal,ETV5,"1.02 fold enrichment (6-mer frequency, TF over GST control)"
same,binding signal,HSF1,"1.14 fold enrichment (6-mer frequency, TF over GST control)"
same,binding signal,SPIC,"1.15 fold enrichment (6-mer frequency, TF over GST control)"
same,binding signal,ELF4,"1.07 fold enrichment (6-mer frequency, TF over GST control)"
same,binding signal,ELK4,"1.06 fold enrichment (6-mer frequency, TF over GST control)"
same,binding signal,ETV2,"1.01 fold enrichment (6-mer frequency, TF over GST control)"
same,binding signal,ELF3,"1.02 fold enrichment (6-mer frequency, TF over GST control)"
same,binding signal,CRX,"1.29 fold enrichment (6-mer frequency, TF over GST control)"
same,binding signal,ETV1,"1.06 fold enrichment (6-mer frequency, TF over GST control)"
same,binding signal,ERF,"1.14 fold enrichment (6-mer frequency, TF over GST control)"
same,binding signal,ETV3L,"1.08 fold enrichment (6-mer frequency, TF over GST control)"
same,binding signal,ETS2,"1.02 fold enrichment (6-mer frequency, TF over GST control)"
same,binding signal,ETV7,"1.04 fold enrichment (6-mer frequency, TF over GST control)"
same,binding signal,ELF5,"1.04 fold enrichment (6-mer frequency, TF over GST control)"
same,binding signal,ETV3,"1.01 fold enrichment (6-mer frequency, TF over GST control)"
same,binding signal,ETV6,"1.16 fold enrichment (6-mer frequency, TF over GST control)"
